Source: the supplement of paper PMC12350171
Where a name gives a salt, the structure may show the parent alone.

Tested on: Haemophilus parainfluenzae
Assay: growth AUC normalised to DMSO control (fraction of control); higher = less growth inhibition, active = hit call of the paper
Conditions: 20 µM;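 active = AUC significantly below DMSO controls by Student t-fit with adjusted P under 0.01; inactive = not significantly reduced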
Summary of the method: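 Three biological replicates were carried out, with OD578 read hourly for 24 h. Before inoculation at a starting OD578 of 0.01, pathogens were passaged anaerobically twice; plates were pre-reduced mGAM containing 20 μM compound and 1% DMSO, sealed with breathable membranes, and the Haemophilus parainfluenzae medium carried added hemin and NAD. Area under each growth curve was calculated by the trapezoidal rule up to the exponential-to-stationary transition and normalised to DMSO controls on the same plate.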

SMILES	growth AUC normalised to DMSO control
CCc1cccc(CC)c1NC(=O)CN(CC(=O)O)CC(=O)O [Etifenin]	1.01 (inactive)
CC(C(=O)O)c1ccc2c(c1)Cc1cccnc1O2 (stereo not drawn) [Pranoprofen]	0.985 (inactive)
NCCCC(O)(P(=O)(O)O)P(=O)(O)O [Alendronate sodium]	1.05 (inactive)
C[C@H]1C[C@H]2[C@@H]3CCC4=CC(=O)C=C[C@]4(C)[C@@]3(F)[C@@H](O)C[C@]2(C)[C@@]1(O)C(=O)CO [Betamethasone]	0.974 (inactive)
CCc1cc(C(N)=S)ccn1 [Ethionamide]	0.983 (inactive)
CNCC(O)c1ccc(O)c(O)c1 (stereo not drawn) [Racepinephrine hydrochloride]	1.06 (inactive)
Cc1cn[nH]c1 [Fomepizole]	0.954 (inactive)
c1ccc2[nH]c(-c3cscn3)nc2c1 [Tiabendazole]	1.06 (inactive)
